Lassa entry inh: qHTS for Inhibitors of binding or entry into cells for Lassa Virus; Lassa virus pseudotype entry inhibition, cell reporter; Potency, µM (doses to about 37.9 µM), inactives show at the top dose activity change, negative = inhibition, hits mostly inhibitors; 300,000 compounds, 1.2% hits; calls by dose curve; tested in HEK293 cells; note: potency is the fitted concentration of half-maximal effect; nearly all actives have a fitted effect of over 50% in size
Vaccinia mCherry: qHTS for Stage-Specific Inhibitors of Vaccinia Orthopoxvirus: mCherry Reporter Primary qHTS | Vaccinia virus mCherry reporter infection, fluorescence | Potency, µM (doses to about 36.5 µM), without a hit: top-dose activity change, negative = inhibition, hits mostly inhibitors | 310,000 compounds, 0.63% hits | AID 720579, 2013; calls by dose curve; tested in A549 cells; note: potency is the fitted concentration of half-maximal effect; nearly all actives have a fitted effect of over 35% in size
FMDV inh: High Throughput Screening for Foot and Mouth Disease Virus Antivirals; FMDV antiviral cell-based qHTS; Potency, µM (series often up to 57.9 µM), inactives show at the top dose activity change, negative = inhibition, actives largely listed as inhibitors; 410,000 compounds, 1.2% hits; calls by dose curve; tested in HEK293T cells; note: read-out not given here; potency is the fitted concentration of half-maximal effect; nearly all actives have a fitted effect of over 45% in size
Marburg entry inh: qHTS for inhibitors of binding or entry into cells for Marburg Virus | Marburg virus pseudotyped entry inhibition, cell reporter | Potency, µM (titrated, usually from 37.8 µM), for inactives: at the top dose activity change, negative = inhibition, hits mostly inhibitors | 300,000 compounds, 1.8% hits; calls by dose curve; tested in HEK293 cells; note: potency is the fitted concentration of half-maximal effect
Vaccinia Venus: qHTS for Stage-Specific Inhibitors of Vaccinia Orthopoxvirus: Venus Reporter Primary qHTS. AID 720580, 2013. Vaccinia virus Venus reporter expression, fluorescence. Potency, µM (top dose mostly 36.5 µM), without a hit: top-dose activity change, negative = inhibition, actives largely listed as inhibitors. 330,000 compounds, 0.46% hits; calls by dose curve; tested in A549 cells; note: potency is the fitted concentration of half-maximal effect; nearly all actives have a fitted effect of over 30% in size
HCMV antiviral: qHTS Assay for inhibitors of the human cytomegalovirus (HCMV). HFF cells, HCMV-luciferase reporter, 72 h; stronger effect = lower value. activity change, negative = inhibition, % at 57.5 µM. AID 1259415, 2018. 410,000 compounds, 4.5% hits; in the data active = activity change below about -60%; inconclusive = no clear call, values can overlap the other calls; inactive = above about -39%
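Cell-based, HFFs, 1000 cells/well, 16 h 37C; cpds in DMSO + HCMV-luc, MOI 1 PFU/cell; 72 h 37C; OneGlo luminescence after 5 min RT; norm. to buffer vs Salinomycin 10uM.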
* marks the source's active call; other numbers are inactive results; i = inactive; ? = inconclusive; . = no result given; ! = not active in a repeat; [ ] = another dose, or the depositor's remark. Most compounds without a hit are left out; they make up all but 6.5% or so of the library. % is set by controls: 0 for no effect and ±100 for the full control effect.

SMILES	Lassa entry inh	Vaccinia mCherry	FMDV inh	Marburg entry inh	Vaccinia Venus	HCMV antiviral
CC(=O)Oc1ccc(C(=O)Nc2cccc(-c3nnc(-c4ccco4)o3)c2)cc1	?	i	-9%	11µM*	-18%	-39
Cc1occc1C(=O)Nc1cccc(-c2nc(CNC(=O)c3cc(-c4ccccc4)n[nH]3)c(C)o2)c1	.	-24%	-1%	.	-23%	.
Cc1nc2ccc(Br)cn2c(=O)c1Cl	-5%	.	4µM*	-3%	.	-33
COc1cc(/C=N/NC(=O)c2nnn(-c3nonc3N)c2C)ccc1OCc1ccc(Cl)cc1	.	-5%	28%	.	?	-61*
COc1cc(OC)c(OC)cc1CN1CCOc2ccc(CN3CCN(C(C)=O)CC3)cc2C1	.	-15%	-30%	.	-10%	.
C=CC[n+]1c(-c2ccc(Cl)cc2Cl)csc1Nc1c(C)n(C)n(-c2ccccc2)c1=O	?	?	?	?	?	-87*
COc1ccc2c(CNCCc3ccco3)c(C(=O)O)n(Cc3ccc(F)cc3)c2c1	-19%[46.1 µM]	-7%	-3%	.	-6%	-1
COc1ccc(-c2ccc(NS(=O)(=O)c3ccccc3Cl)cc2)nn1	?	-9%	5%	.	-8%	-26
CCN(c1ccccc1)S(=O)(=O)c1ccc(C(=O)Nc2nnc(CSC)o2)cc1	.	?	-22%	.	?	-95*
COc1ccc(OC)c(-c2nnc3n2N=C(c2ccc(OC)c(OC4CCOC4)c2)CS3)c1 (stereo not given)	.	.	-17%	.	.	-75*
C=CCn1c(SCC#N)nc2cc(Cl)ccc2c1=O	.	17%	.	.	-19%	.
CSc1nnc(CNC(=O)c2c(-c3ccccc3)noc2C)n1-c1ccc(F)cc1	.	-19%	-6%	.	-1%	.
CN(C)c1ccc(C=C2C(=O)NC(=S)NC2=O)cc1[N+](=O)[O-]	12%	i	40µM*	27%	-4%	21
CN1CCCCC(NC(=O)c2cccc(F)c2)C1=O (stereo not given)	.	.	.	.	.	-34
Cc1ccc(N(Cc2cccs2)C(=O)c2ccco2)cc1	3%[46.1 µM]	-5%	-15%	1%[46.1 µM]	-1%	-34
CC1(C)O[C@H]2[C@@H](O1)[C@@H](C(=O)Nc1cc(F)ccc1F)O[C@@H]1OC(C)(C)O[C@@H]12	2%[46.1 µM]	-7%	19%	12%[46.1 µM]	-9%	-89*
CCOC(=O)c1cccc(NC2c3ccccc3C(=O)N2Cc2ccco2)c1 (stereo not given)	.	?	13µM*	.	-8%	-31
CCOC(=O)[C@]12Cc3cc4ccccc4cc3[C@H]1N(Cc1ccccc1)C(=O)c1ccccc12	.	?	?	.	?	-97*
COCCN1Cc2cccc(C(=O)Nc3ccc(C(=O)OC)cc3)c2C1=O	8%[46.1 µM]	-6%	-1%	1%[46.1 µM]	2%	-8
COc1ccc(CCN=C(N)C(C)c2ccccc2)cc1OC (stereo not given)	2%	-12%	-19%	-3%	-3%	-3
O=c1c(-c2ccc(Cl)cc2)nc2cnc(N3CCOCC3)nc2n1CCc1ccccc1	.	.	-15%	.	.	.
O=C(C[C@H]1C(=O)N(c2ccc(Br)cc2)C[C@@H]1Cc1ccccc1)Nc1ccccc1	5µM*	-3%	0%	.	-16%	33
CC1CCCC=CC2CC(O)CC2C(O)/C=C\C(=O)O1 (stereo not given)	.	.	.	0.4µM*	.	.
O=C(Nc1ccc(S(=O)(=O)N2CCCC2)cc1)c1ccc(CN2CCOCC2)cc1	?	-27%	16µM*	?	-17%	-81*
CC1CCCCC1NC(=S)Nc1ccc(SC(F)F)cc1 (stereo not given)	?	.	-9%	-17%	?	-100*
SMILES	Lassa entry inh	Vaccinia mCherry	FMDV inh	Marburg entry inh	Vaccinia Venus	HCMV antiviral
CCOC(=O)c1ccc(NC(=S)N(CCN(C)C)Cc2cccs2)cc1	?	?	54%	?	-2%	-61*
O=C(On1c(-c2ccccc2)nc2ccccc2c1=O)c1ccco1	?	i	.	-17%	-11%	20
N=C(N)SCc1ccccc1Cl	-8%	i	?	8.2µM*	-6%	-24
NC(=O)CC(NC(=O)c1ccccc1)c1ccc(NC2CCCCC2)c([N+](=O)[O-])c1 (stereo not given)	.	-11%	-11%	.	-26%	-27
CN(C)Cc1csc(NC(=O)Nc2ccccc2Oc2ccccc2)n1	.	9%	16%	.	-20%	-75*
CCN(CC)C(=O)Cn1ncc2c([nH]c3ccccc32)c1=O	12%[46.1 µM]	-4%	-18%	.	-3%	9
CC(C)c1ccc(C(=O)NC(=S)NCc2cccnc2)cc1	-21%	-22%	-27%	-19%	-14%	-74*
C=CCNC(=O)c1ccc(OC2CCN(S(=O)(=O)N(C)C)CC2)cc1	17%	3%	0%	29%[14.2 µM]	-6%	-17
COc1ccc(-c2nn(C)c3sc(C(=O)NCc4ccco4)cc23)cc1OC	0%	-17%	-12%	-1%	-5%	13
COc1ccc(OC)c(-c2ccnc(-n3ncc(C(=O)N(C)CCO)c3C3CC3)n2)c1	.	-6%	34%	.	-7%	.
O=C(CN1C(=O)c2ccccc2S1(=O)=O)c1ccccc1	4µM*	.	?	?	-12%	-65*
O=C(CSc1nnc(-c2ccc(OC(F)F)cc2)o1)N1CCOCC1	28%	16µM*	.	2%	?	54
COc1ccc(C(=O)C(CCCCC(CN(C)C)C(=O)c2ccc(OC)cc2)CN(C)C)cc1 (stereo not given)	?	-15%	-9%	?	-26%	?
O=C(C[n+]1c(Cl)cc(Cl)c2ccccc21)c1ccccc1	.	-15%	.	.	-8%	.
Cc1ccccc1CNc1nc(N(C)C)nc2c1cnn2C	?	0%	-23%	.	10%	-24
CCCc1cc(=O)[nH]c(SCC(=O)NC(=O)OCC)n1	24%	-15%	11%	11%	-9%	?
COC(=O)c1ccc2c(c1)C(NC(C)=O)CCc1cc(OC)c(OC)c(OC)c1-2 (stereo not given)	?	i	-14%	?	?	-81*
COC(=O)[C@H](Cc1ccccc1)N(C)S(=O)(=O)c1cccc(S(=O)(=O)N(C)[C@@H](Cc2ccccc2)C(=O)OC)c1	.	-8%	-6%	.	-17%	-29
COc1cc(/C=C2/SC(=NCc3ccccc3)N(Cc3ccccc3)C2=O)ccc1O	-25%	-12%	-18%	3%	22%	-11
OC(CNc1ccccc1)COc1ccc(OCC(O)CNc2ccccc2)cc1 (stereo not given)	?	.	?	11µM*	11µM*	?
CCOc1cc(C(=S)N2CCCC2)ccc1O	-1%	i	8%	-18%	-6%	-2
O=C(CNC(=O)c1cccs1)OCC(=O)c1ccc([N+](=O)[O-])cc1	9%	-6%	6%	-24%[46.1 µM]	-4%	-65*
